# Data taken from publication PMC7862700, “An all-to-all approach to the identification of sequence-specific readers for epigenetic DNA modifications on cytosine”.
# Target: SPI1 (Homo sapiens, UniProt P17947 1-270)
# Assay: DAPPL (digital affinity profiling via proximity ligation, sequencing); 10 mM Tris-HCl pH 7.5, 50 mM NaCl, 1 mM DTT, 4% glycerol, room temperature, 30 min; GST-TFs on glutathione beads, 16-mer random dsDNA library, 0.1% formaldehyde crosslink after washing; high values mean tight binding
# Details: protein: recombinant; tags: N-terminal GST; dsDNA, one strand shown
# Method in brief: (§1)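 Binding signal is defined as a hexamer's read frequency for one factor over its frequency for the tag-only sample. To obtain reads, GST-fused human transcription factors were expressed in yeast, captured on glutathione beads, barcoded with DNA and pooled with that sample. Pools met 200 nmole of a 16-mer random double-stranded DNA library in Tris/NaCl/DTT/glycerol buffer for 30 min at room temperature before washing, 0.1% formaldehyde crosslinking, proximity ligation (BsaI/T4 ligase, 1 h, 37 °C), PCR and Illumina NextSeq500 sequencing.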
row,Sequence,binding signal
1,AGAGGA,"1.22 fold enrichment (6-mer frequency, TF over GST control)"
2,AGTGAA,"1.26 fold enrichment (6-mer frequency, TF over GST control)"
3,AGTGGA,"1.08 fold enrichment (6-mer frequency, TF over GST control)"
4,TAGGGA,"1.05 fold enrichment (6-mer frequency, TF over GST control)"
5,AAAGAG,"1.45 fold enrichment (6-mer frequency, TF over GST control)"
6,TGAGGA,"1.07 fold enrichment (6-mer frequency, TF over GST control)"
7,GGGGAA,"1.21 fold enrichment (6-mer frequency, TF over GST control)"
8,AGTGAT,"1.06 fold enrichment (6-mer frequency, TF over GST control)"
9,GAGGAA,"1.64 fold enrichment (6-mer frequency, TF over GST control)"
10,GGGAAG,"1.51 fold enrichment (6-mer frequency, TF over GST control)"
11,AGTGCG,"1.14 fold enrichment (6-mer frequency, TF over GST control)"
12,GTGTGC,"1.01 fold enrichment (6-mer frequency, TF over GST control)"
13,AAGAGG,"1.56 fold enrichment (6-mer frequency, TF over GST control)"
14,AGCGGA,"1.26 fold enrichment (6-mer frequency, TF over GST control)"

# Target: SPIB (Homo sapiens, UniProt Q01892 1-262)
# Assay: as above
# Details: protein: recombinant; tags: N-terminal GST; dsDNA, one strand shown
# Method in brief: as §1
# Chain of SPIB (Q01892 whole entry): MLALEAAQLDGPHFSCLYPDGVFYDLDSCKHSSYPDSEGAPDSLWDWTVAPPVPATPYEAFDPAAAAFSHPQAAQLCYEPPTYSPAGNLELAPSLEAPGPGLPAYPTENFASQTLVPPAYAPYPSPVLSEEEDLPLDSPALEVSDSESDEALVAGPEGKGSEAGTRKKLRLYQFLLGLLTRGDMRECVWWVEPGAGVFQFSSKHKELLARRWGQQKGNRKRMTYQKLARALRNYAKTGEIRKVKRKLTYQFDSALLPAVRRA
row,Sequence,binding signal
1,GTGGTG,"1.02 fold enrichment (6-mer frequency, TF over GST control)"
2,AGCGTA,"1.02 fold enrichment (6-mer frequency, TF over GST control)"
3,TCGCAG,"1.04 fold enrichment (6-mer frequency, TF over GST control)"
4,CGCTGA,"1.01 fold enrichment (6-mer frequency, TF over GST control)"

# Target: T1, ELK3 (Homo sapiens, UniProt P41970 1-407)
# T1 sequence: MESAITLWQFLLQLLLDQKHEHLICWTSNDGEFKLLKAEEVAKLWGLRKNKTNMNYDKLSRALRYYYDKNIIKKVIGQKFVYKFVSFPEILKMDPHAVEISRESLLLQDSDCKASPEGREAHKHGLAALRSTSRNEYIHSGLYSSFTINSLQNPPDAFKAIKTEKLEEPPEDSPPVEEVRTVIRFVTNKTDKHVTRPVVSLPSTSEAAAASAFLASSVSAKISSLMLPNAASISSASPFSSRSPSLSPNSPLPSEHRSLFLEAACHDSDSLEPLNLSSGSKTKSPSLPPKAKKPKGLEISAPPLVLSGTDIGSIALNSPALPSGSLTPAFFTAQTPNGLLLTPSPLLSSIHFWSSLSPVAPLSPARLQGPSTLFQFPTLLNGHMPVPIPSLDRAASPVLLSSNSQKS
# Assay: as above
# Details: protein: recombinant; tags: N-terminal GST; dsDNA, one strand shown
# Method in brief: as §1
row,Sequence,binding signal
1,CGGAAT,"1.01 fold enrichment (6-mer frequency, TF over GST control)"
2,GCCACG,"1.03 fold enrichment (6-mer frequency, TF over GST control)"
3,AAACGT,"1.06 fold enrichment (6-mer frequency, TF over GST control)"
4,CGAGCG,"1.01 fold enrichment (6-mer frequency, TF over GST control)"
5,CCGTAG,"1.02 fold enrichment (6-mer frequency, TF over GST control)"

# Target: T2, FEV (Homo sapiens, UniProt Q99581 1-238)
# T2 sequence: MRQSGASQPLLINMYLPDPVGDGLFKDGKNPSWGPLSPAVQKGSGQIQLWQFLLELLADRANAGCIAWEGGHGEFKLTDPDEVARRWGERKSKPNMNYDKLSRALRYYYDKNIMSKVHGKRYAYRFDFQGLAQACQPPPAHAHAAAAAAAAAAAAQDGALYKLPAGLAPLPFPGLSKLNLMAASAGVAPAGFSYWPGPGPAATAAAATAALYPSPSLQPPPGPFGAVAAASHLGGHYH
# Assay: as above
# Details: protein: recombinant; tags: N-terminal GST; dsDNA, one strand shown
# Method in brief: as §1
row,Sequence,binding signal
1,CGGCCG,"1.03 fold enrichment (6-mer frequency, TF over GST control)"
2,GGACCG,"1.12 fold enrichment (6-mer frequency, TF over GST control)"
3,CGGACA,"1 fold enrichment (6-mer frequency, TF over GST control)"

# Target: T3, ETV7 (Homo sapiens, UniProt Q9Y603 1-341)
# T3 sequence: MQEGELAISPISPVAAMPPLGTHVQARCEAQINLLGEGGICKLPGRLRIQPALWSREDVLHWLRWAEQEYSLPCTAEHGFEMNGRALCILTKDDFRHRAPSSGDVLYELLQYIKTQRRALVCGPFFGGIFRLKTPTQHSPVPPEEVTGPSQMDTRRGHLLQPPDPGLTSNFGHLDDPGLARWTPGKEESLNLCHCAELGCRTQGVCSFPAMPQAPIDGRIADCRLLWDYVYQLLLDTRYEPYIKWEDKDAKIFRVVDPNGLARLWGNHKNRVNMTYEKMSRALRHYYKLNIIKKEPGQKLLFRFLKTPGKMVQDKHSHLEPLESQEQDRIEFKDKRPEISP
# Assay: as above
# Details: protein: recombinant; tags: N-terminal GST; dsDNA, one strand shown
# Method in brief: as §1
row,Sequence,binding signal
1,GGGTAC,"1 fold enrichment (6-mer frequency, TF over GST control)"
2,GTGGTG,"1 fold enrichment (6-mer frequency, TF over GST control)"
3,GCGCGG,"1.01 fold enrichment (6-mer frequency, TF over GST control)"
4,GCCACG,"1.03 fold enrichment (6-mer frequency, TF over GST control)"
5,CACGGT,"1 fold enrichment (6-mer frequency, TF over GST control)"
6,ACGGGT,"1.01 fold enrichment (6-mer frequency, TF over GST control)"
7,AAAGTG,"1.04 fold enrichment (6-mer frequency, TF over GST control)"
8,CAGCGA,"1.01 fold enrichment (6-mer frequency, TF over GST control)"
